Only some compounds are listed: those with a hit (about 1.3% of all), similar ones and a draw of the others.
EPAC1 antagonist = EPAC1 (human) antagonism; EPAC1 GEF assay, Rap1b-BODIPY-GDP exchange fluorescence; Potency, µM (highest dose often 115 µM), for the others: at the highest dose activity change, negative = inhibition, usual class: inhibitors; O95398; 360,000 compounds, 0.14% hits;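 note: plate controls were vehicle for no effect and positive control for full effect; nearly all actives have a fitted effect of over 50% in size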
RGS4 inh = inhibitors of human regulator of G protein signaling 4; P49798; 390,000 compounds, 0.039% hits; Transcreener GDP fluorescence polarization, RGS4-accelerated GTP hydrolysis; Potency, µM (series often up to 114 µM), inactives show at the highest dose activity change, negative = inhibition, usual class: inhibitors; note: % is set by controls: 0 for no effect and ±100 for the full control effect; nearly all actives have a fitted effect of over 75% in size
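MLSMR compounds (23 nl, pin-transferred) preincubated 10 min at room temperature with a 500nM (2x) first reagent, then RGS4 at 900nM (2x) plus Transcreener GDP mix added; fluorescence polarization (620/688 nm) read before and after 90 min at 30 °C.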
EPAC1 agonist = agonists of human EPAC1; O95398; EPAC1 agonist qHTS, biochemical assay; response scale: 100% = response to 6.5 mM cAMP; Potency, µM (series often up to 154 µM), for inactives: at the highest dose activation, usual class: activators; 360,000 compounds, 0.073% hits; AID 720707; note: nearly all actives have a fitted effect of over 60% in size
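Nucleotide exchange by EPAC1 (100 nM) on Rap1B–BODIPY-GDP (250 nM) in the presence of 50 uM GDP is tracked fluorescently at 480/540 nm over 30 min. Signals are normalized to a 6.5 mM cAMP control.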
BRCA1 expr act = activators of BRCA1 expression | MCF7-BRCA1-FFLuc reporter, luminescence, 48 h; response scale: scaled: vehicle 0%, 10 µM genistein 100% | Potency, µM (highest dose often 46.1 µM), for inactives: top-dose activation, hits mostly activators | 380,000 compounds, 1.1% hits | AID 624202; note: nearly all actives have a fitted effect of over 80% in size
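Reporter cells (MCF7, BRCA1 promoter-firefly luciferase) received library compounds across a concentration series for 48 h. End-point luminescence was measured and concentration-effect curves derived after normalization.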
EPAC2 antag = blocks human EPAC2 exchange factor; Q8WZA2; EPAC2 GEF exchange of Rap1B-BODIPY-GDP, fluorescence; Potency, µM (series often up to 114 µM), without a hit: top-dose activity, negative = inhibition, usual class: inhibitors; 360,000 compounds, 0.18% hits; note: % is set by controls: 0 for no effect and ±100 for the full control effect; nearly all actives have a fitted effect of over 45% in size
EPAC2 ag = EPAC2 (human) agonism | 360,000 compounds, 0.079% hits | EPAC2 activation, biochemical qHTS; response scale: 100% = 6.5 mM cAMP response | Q8WZA2 | Potency, µM (top dose mostly 154 µM), for the others: at the top dose activation, most hits filed as activators; note: nearly all actives have a fitted effect of over 50% in size
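qHTS, titration series. 100 nM EPAC2 / 250 nM Rap1B-BODIPY-GDP / 50 uM GDP; RT; ex 480/em 540 nm, 5-min reads to 30 min. Norm. to 6.5 mM cAMP = activation.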
* = called active by the depositor; ? = inconclusive; . = not tested or not shown; [ ] = another dose, or the depositor's remark. Calls come from the whole dose curve; as a rule, active = well fitted curve in the direction sought with a large enough effect; inconclusive = small, poorly fitted or top-dose-only effect, or another doubt; inactive = no such curve, though single readings can be large; an effect the other way counts as inactive or inconclusive. Potency is the fitted concentration of half-maximal effect.

SMILES | EPAC1 antagonist | RGS4 inh | EPAC1 agonist | BRCA1 expr act | EPAC2 antag | EPAC2 ag
Cc1cc(Cl)c2oc(C(=O)N(C)C3CCOC3)c(C)c2c1 (configuration not stated) | ? | -11%[11.4 µM] | -12% | 2.5µM* | -16% | 0%
CC(C)Cc1cc(C(=O)NCc2cccs2)no1 | -6% | -8% | -7% | 13µM* | 6% | 16%
O=C1c2ccsc2SCCN1Cc1c(F)cccc1Cl | -5% | 13% | 7% | -1% | -3% | 11%
CCN(CC)C(=O)CSc1nnc(-c2cccs2)n1Cc1ccco1 | 8% | -11% | 0% | -12% | 11% | 10µM*
CCOc1ccc(NC(=O)CN(C)C(=O)c2cc(C3CC3)nn2-c2ccccc2)cc1OCC | -7% | 11% | 32µM* | -39% | -15% | -8%
O=C(CSC1=NCCS1)Nc1nc2ccccc2s1 | -7% | -41% | 0% | 8.9µM* | 6% | 13%
Cn1ncc(S(=O)(=O)Cc2ccccc2)c(Br)c1=O | . | 2.7µM* | . | . | . | .
COCCCC1CCN(Cc2cn[nH]c2-c2cc(OC)c(OC)c(OC)c2)CC1 | 0% | -5% | -10% | -10% | -3% | 9%
O=C(O)CCCN1C(=O)/C(=C\c2ccccc2OCc2ccccc2)SC1=S | 50µM* | -25% | -1% | -22% | ? | 7%
COc1ccc(OC)c(NC(=O)C(C)Oc2ccc(Br)cc2)c1 (configuration not stated) | -4% | -16% | 2% | -3% | 13µM* | 5%
c1ccc(CCNc2ncnc3c2cnn3-c2ccccc2)cc1 | -11% | 1% | ? | 4.5µM* | -17% | 21%
CCn1c(=O)c(C(=O)Nc2ccccc2S(N)(=O)=O)c(O)c2ccccc21 | 56µM* | -13% | 11% | -18% | -4% | 20%
CCCCN1C2CCCC1CC(NC(=O)c1cccc(Cl)c1)C2 (configuration not stated) | 4% | -6% | -5% | 1% | 21% | 6%
O=C(NC(=S)NCCO)c1sc2ccccc2c1Cl | 5% | -16% | -7% | 11µM* | 3% | 5%
Cn1c(C(=O)NC2CCCCC2)cc2c(=O)n3ccccc3nc21 | -3% | 12% | 1% | -2% | -10% | 0%
O=C(COC(=O)C1=COCCO1)Nc1ccc(Oc2ccccc2)cc1 | -3% | 13% | 1% | 0%[1.84 µM] | -19% | 10%
Cc1cc2ccccn2c1C(=O)c1cccc([N+](=O)[O-])c1 | -2% | 2% | 20% | -38% | ? | 24%
CCCCC[C@@H](/C=C/C1C(=O)C=C[C@H]1C/C=C\CCCC(=O)O)OC(C)=O (some centres not stated) | -8% | -26% | -23% | 6% | ? | -1%
O=C1S/C(=C\c2ccc(O)c([N+](=O)[O-])c2)C(=O)N1c1ccccc1Cl | 56µM* | -10% | -22% | -11% | ? | 5%
O=C(Nc1cc(C(F)(F)F)ccc1N1CCOCC1)c1ccco1 | -6% | 19% | 4% | -2% | 2% | 9%
Cn1cc([N+](=O)[O-])c(C(=O)Nc2ccc(-c3nc4ccccc4[nH]3)cc2)n1 | 4% | -53% | 3% | 7.9µM* | -5% | 9%
Cc1ccc(C)c(OCCn2nnc3ccccc32)c1 | -12% | -12% | 2% | 99% | ? | -3%
O=[N+]([O-])c1ccc(F)cc1OCc1nc(-c2cccs2)no1 | -15% | 11% | 12% | 26% | -13% | 11%
COc1ccc(/C=N/NC(=O)c2[nH]c3ccc(Br)cc3c2-c2ccccc2)c(C(=O)O)c1OC | 79µM* | -28% | -25% | -6% | -14% | -7%
Cc1ccc(NC(=O)Nc2ccc(Cl)cn2)cc1 | -8% | 1% | -1% | 4.5µM* | -7% | 0%
SMILES | EPAC1 antagonist | RGS4 inh | EPAC1 agonist | BRCA1 expr act | EPAC2 antag | EPAC2 ag
N/C(=N\OC(=O)C(c1ccccc1)c1ccccc1)c1cccnc1 | -2% | 35% | 18% | -6% | -9% | 9%
Cc1nn(C)c(C)c1CNC(=O)Nc1ccc(Cl)cc1 | 11% | -23% | -2% | 6.3µM* | -1% | -7%
COc1ccc(C)cc1NC(=O)NC(C)c1ccc2c(c1)OCO2 (configuration not stated) | -2% | -31% | -6% | -21% | 8% | -4%
COc1cccc(/C=C2\CCc3ccccc3C2=O)c1 | -22% | -9% | 1% | 13µM* | -15% | 15%
COc1ccc(C(=S)N2CCC(C(N)=O)CC2)cc1Br | -25% | -32% | 1% | 12% | 12% | 4%
COc1ccccc1NC(=O)CSc1nc(N)cc(N)n1 | 2% | 16% | 1% | 1% | 0% | -8%
Cc1cc(/C=C2\SC(=S)NC2=O)c(C)n1-c1cccc(O)c1 | ? | 7%[11.4 µM] | 7% | 2.8µM* | -16% | 15%
CC(C)(C)C(=O)CSc1n[nH]c(-c2ccccc2)n1 | . | . | . | 7.9µM* | . | .
O=C(NCCc1ccccc1)c1noc2c1CCCCC2 | 3% | 6% | 1% | 4µM* | 7% | 10%
COc1ccc(NC(C)C(=O)N/N=C/c2ccccc2OCc2ccc(Br)cc2)cc1 (configuration not stated) | 13% | 22% | 9% | 4µM* | -5% | 4%
O=C(O)c1[nH]c2ccccc2c1C(c1cc(Br)ccc1O)c1c(C(=O)O)[nH]c2ccccc12 | 45µM* | -35% | -2% | -13% | -20% | -7%
CC(=O)Nc1ccc(C(=O)NCCc2ccccc2)cc1 | -7% | 17% | 1% | 13µM* | -7% | -4%
O=c1[nH]c(=S)[nH]c(-c2ccccc2)c1Cc1c(O)ccc2ccccc12 | . | 2.1µM* | . | . | . | .
CCOC(=O)C1(Cc2ccccc2C(F)(F)F)CCN(C2CCSC2)CC1 (configuration not stated) | -20% | -30% | -4% | 0% | -8% | 10%
O=c1cc(-c2ccc(F)cc2)nc(SCc2nc(-c3ccc(Cl)cc3)no2)[nH]1 | . | 33% | . | . | . | .
Cc1ccc(NC(=O)/C=C/c2ccc3c(c2)OCO3)nc1 | -1% | -15% | 4% | 1.6µM* | -2% | 4%
COc1ccccc1C(=O)NCc1ccccn1 | 5% | -10%[56.9 µM] | -7% | 22% | 9% | 0%
Cn1cc(/C=C(\NC(=O)c2ccccc2)C(=O)NCCCn2ccnc2)c2ccccc21 | 12% | . | -14% | -1% | 2% | 5%
CC(CC(=O)Nc1ccc2c(c1)OCO2)c1ccccc1 (configuration not stated) | 0% | -14% | -5% | ? | 8% | 0%
O=C(Cn1cc([N+](=O)[O-])cn1)N1CCc2ccccc21 | 5% | -2% | 5% | 18% | -1% | 3%
NC(=O)c1cccnc1Nc1cccc(F)c1 | -1% | 20% | -4% | -1% | ? | 0%

Screens deposited in PubChem BioAssay by National Center for Advancing Translational Sciences (NCATS).
